Data as given in PubChem BioAssay AID1246 (Columbia University Molecular Screening Center, 2008).
Among all 120,000 compounds or so, about 840 (0.7%) were called active.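 The calls were made as follows: active = inhibition above the batch mean plus 3 SD, and confirmed as a hit on visual image review (cut at about 43% in these data); inconclusive = passes the inhibition cutoff but fails visual image review; inactive = the rest.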 The list comes from a sample in which actives are over-represented; it also holds similar structures and randomly drawn compounds.

Assay: E-selectin induction blockers in HUVEC – imaging, immunofluorescence, high content, primary screen (AID 1246);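 also: 0% = TNF-stimulated DMSO wells and 100% = unstimulated control wells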
Conditions: HUVEC TNFa-induced E-selectin immunofluorescence, at 2 µM, hits give high values

Question: Which inhibition does the source give for `COc1ccc2c(c1OC)C(=O)OC2Nc1nc(-c2ccccc2)cs1` (configuration not stated) here?
Answer: The inhibition was 36.5% (inactive).

Question: Which inhibition does the source give for `COC(=O)c1ccc(NCC(=O)N2CCCCCC2)cc1` here?
Answer: Its inhibition is 7.57% (inactive).

Question: For `CC(CC(=O)C1C(C)C=CCC1(C)C)NNC(N)=O` (configuration not stated), which inhibition is on record?
Answer: Its inhibition is 13.4% (inactive).

Question: For `Cc1cc(NC(=O)CCC(=O)N(CC(=O)NCC2CCCO2)c2ccccc2C)no1` (configuration not stated), which inhibition is on record?
Answer: Its inhibition is 66.4% (active).

Question: Which inhibition does the source give for `Cc1cc(C)n2nc(C(=O)N3CCN(Cc4ccc5c(c4)OCO5)CC3)nc2n1` here?
Answer: Its inhibition is -35.2% (inactive).

Question: With `CC1CC(C)CN(S(=O)(=O)c2ccc(C(=O)NN3CCOCC3)cc2)C1` (configuration not stated) as the compound, how does the inhibition read?
Answer: The inhibition was -4.78% (inactive).

Question: With `O=C(COC(=O)c1ccco1)NCc1ccc(Cl)cc1` as the compound, how does the inhibition read?
Answer: Its inhibition is -1.29% (inactive).

Question: Which inhibition does the source give for `Cn1c(-c2ccc(F)cc2)cnc1SCC(=O)NNC(=O)Cc1ccccc1` here?
Answer: Its inhibition is -21.1% (inactive).

Question: Which inhibition does the source give for `Cc1c(Br)c([N+](=O)[O-])nn1CC(=O)N1CCN(Cc2ccccc2)CC1` here?
Answer: Its inhibition is 8.51% (inactive).

Question: For `O=C(NCC1CCCO1)C1CCN(C2CCN(C(=O)C3CCCCC3)CC2)CC1` (configuration not stated), which inhibition is on record?
Answer: Its inhibition is 13% (inactive).

Question: Which inhibition does the source give for `COC(=O)Cn1cc(/C=C/[N+](=O)[O-])c2ccccc21` here?
Answer: The inhibition was -39.6% (inactive).

Question: For `COc1ccc(NC(=O)/C(Cl)=C(/Cl)S(=O)Cc2ccc(C)cc2)cn1` (configuration not stated), which inhibition is on record?
Answer: Its inhibition is 27.8% (inactive).

Question: For `CCCCOc1ccc(N(CC(=O)NCC2CCCO2)C(=O)CCC(=O)Nc2cc(C)ccn2)cc1` (configuration not stated), which inhibition is on record?
Answer: The inhibition was 13.7% (inactive).

Question: With `COc1ccc(NC(=O)c2ccc(OC)cc2)cc1` as the compound, how does the inhibition read?
Answer: The inhibition was -30.5% (inactive).

Question: Which inhibition does the source give for `Cc1nccn1CCCNC(=O)CC1C(=O)NCCN1Cc1ccc(Cl)c(F)c1` (configuration not stated) here?
Answer: Its inhibition is -5.16% (inactive).

Question: For `CC(=O)NCCC(=O)Nc1cc(S(=O)(=O)N2CCOCC2)ccc1N1CCOCC1`, which inhibition is on record?
Answer: Its inhibition is -13.3% (inactive).

Question: For `CCN(CC)CCNS(=O)(=O)c1ccc(/C=C/C(=O)O)cc1`, which inhibition is on record?
Answer: Its inhibition is 85.3% (active).

Question: With `COc1cccc(C(=O)Oc2cc(C)[nH]c(=O)c2[N+](=O)[O-])c1` as the compound, how does the inhibition read?
Answer: Its inhibition is 21.9% (inactive).

Question: For `COc1ccc(C(=O)Nc2ccc(S(=O)(=O)NC(C)C)cc2)cc1`, which inhibition is on record?
Answer: Its inhibition is -8.02% (inactive).

Question: With `COc1ccc(CN2CCNC(=O)C2CC(=O)N(C)Cc2ccccn2)cc1OC` (configuration not stated) as the compound, how does the inhibition read?
Answer: The inhibition was -8.81% (inactive).

Question: For `CN(C)S(=O)(=O)c1cc(NC(=O)CN2C(=O)NC3(CCCc4ccccc43)C2=O)ccc1Cl` (configuration not stated), which inhibition is on record?
Answer: The inhibition was 67.1% (active).

Question: Which inhibition does the source give for `Cn1c(=O)cc(OCCCC(=O)N2CCN(c3ccccn3)CC2)c2ccccc21` here?
Answer: The inhibition was -12.9% (inactive).

Question: With `CCN1CCN(CC(=O)Nc2sc3c(c2C#N)CCC3)CC1` as the compound, how does the inhibition read?
Answer: The inhibition was 9.33% (inactive).

Question: With `CCn1c(COc2ccccc2)nnc1SCC(=O)NCc1ccco1` as the compound, how does the inhibition read?
Answer: Its inhibition is -14.4% (inactive).

Question: For `COc1cc(/C=N/Nc2ccc(C)cc2)cc(Br)c1O`, which inhibition is on record?
Answer: The inhibition was -4.64% (inactive).

Question: For `CN(CC(=O)Nc1ccccc1F)CC(=O)Nc1ccccc1Br`, which inhibition is on record?
Answer: The inhibition was -9.64% (inactive).

Question: Which inhibition does the source give for `Cc1cc(C)n2nc(SCC(N)=O)nc2n1` here?
Answer: Its inhibition is -29.9% (inactive).

Question: Which inhibition does the source give for `CS(=O)(=O)n1nc(-c2ccco2)nc1N` here?
Answer: Its inhibition is -27.1% (inactive).

Question: For `Cc1cnc(C(=O)OCC(=O)NCCCc2ccccc2)cn1`, which inhibition is on record?
Answer: Its inhibition is -18.2% (inactive).

Question: With `Cc1ccc(SCC(=O)NC(=O)NCc2ccco2)c(C)c1` as the compound, how does the inhibition read?
Answer: The inhibition was 76% (active).

Question: For `CCN(CC)S(=O)(=O)c1ccc(N(C)CCc2ccc(OC)c(OC)c2)nc1`, which inhibition is on record?
Answer: Its inhibition is 0.93% (inactive).

Question: With `O=C(O)CCC(=O)NCc1ccc2[nH]c3c(c2c1)CCCC3` as the compound, how does the inhibition read?
Answer: Its inhibition is -12% (inactive).

Question: With `Cc1cc(C)nc(/N=C2\NC(=O)CC(C(=O)O)N2c2ccc(Cl)cc2Cl)n1` (configuration not stated) as the compound, how does the inhibition read?
Answer: Its inhibition is 48.5% (active).

Question: Which inhibition does the source give for `Cc1ccc(CNC(=O)c2cccnc2Cl)cc1` here?
Answer: Its inhibition is -5.85% (inactive).

Question: With `CC1CCCN(CC(O)COc2ccc3c(c2)OCO3)C1` (configuration not stated) as the compound, how does the inhibition read?
Answer: Its inhibition is 11.9% (inactive).

Question: Which inhibition does the source give for `CCc1nnc(NC(=O)CCCSc2nc3ccccc3[nH]2)s1` here?
Answer: Its inhibition is -35.3% (inactive).

Question: With `CCOC(=O)c1c(-c2ccc(C)cc2C)csc1NC(=O)CSc1nnnn1C` as the compound, how does the inhibition read?
Answer: Its inhibition is -25.1% (inactive).

Question: For `Cc1nc(-c2ccc(Cl)cc2)sc1C(=O)CBr`, which inhibition is on record?
Answer: The inhibition was 24.5% (inactive).

Question: With `COc1ccc(Cc2nnc(NS(=O)(=O)Cc3ccccc3)s2)cc1` as the compound, how does the inhibition read?
Answer: The inhibition was 55.2% (inactive).

Question: With `CC(=O)c1cccc(NC(=O)Nc2ccc(C)cc2)c1` as the compound, how does the inhibition read?
Answer: Its inhibition is 8.52% (inactive).

Question: For `Cn1c(SCC(=O)N2CCCc3ccccc32)nc2ccccc2c1=O`, which inhibition is on record?
Answer: The inhibition was -1.81% (inactive).

Question: For `C=CCC(C(=O)c1ccccc1)[N+](C)(C)CC=C` (configuration not stated), which inhibition is on record?
Answer: The inhibition was -21.6% (inactive).
